Where a name gives a salt, the structure may show the parent alone. ± gives the standard deviation of the averaged measurements.
Experiments:
Details in all cases: concentration: 10 µM; 24 h
HCC1569 [1] = assay: cell number relative to DMSO (% of DMSO); higher = more cells (less growth inhibition / toxicity)
Procedure, shortened: (§1)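 For HCC1569 and TDF cells, compounds at 10 µM were applied for 24 h at 37 °C in triplicate in 384-well plates. Cells were fixed in 3.7% formaldehyde, stained for H1.0 and with DAPI, and imaged at ×10 over six fields per well. The endpoint, H1.0 nuclear intensity or cell number, is shown as percent of the plate control using the median of replicates. Positional effects were smoothed for HCC1569 only.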

TDF [2] = assay: as above
Procedure, shortened: as §1

TDF [3] = assay: H1.0 immunofluorescence intensity relative to DMSO (% of DMSO); higher = stronger H1.0 induction, active = 120 or more
Procedure, shortened: as §1

HCC1569 [4] = assay: H1.0 immunofluorescence intensity relative to DMSO (% of DMSO); higher = stronger H1.0 induction, active = 140 or more
Procedure, shortened: as §1
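Throughout, for H1.0 immunofluorescence intensity relative to DMSO: TDF is a line of transformed human dermal fibroblasts of mesenchymal origin.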
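Throughout, for cell number relative to DMSO: TDF denotes transformed human dermal fibroblasts of mesenchymal origin.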

SMILES	cell number (HCC1569 [1])	cell number (TDF [2])	H1.0 immunofluorescence intensity (TDF [3])	H1.0 immunofluorescence intensity (HCC1569 [4])
O=C(O)CNC(=O)C(CS)Cc1ccccc1 (racemic) [DL-Thiorphan]	105	95.5	93.4 (inactive)	96.1 (inactive)
Cl.c1ccc2c(c1)CCCC2C1=NCCN1 (centres undefined) [Tetrahydrozoline hydrochloride]	101	98.1	89.8 (inactive)	98.3 (inactive)
CC(C)C(=O)Nc1ncc(-c2cc(C(F)F)nn2-c2c(Cl)cccc2Cl)s1	75.5	69.8	111 (inactive)	111 (inactive)
N#CC(=Cc1ccc(O)c(O)c1)C(=O)c1ccc(O)c(O)c1 [Tyrphostin AG 538]	80.4	97.3	99.2 (inactive)	190 (active)
COc1ccccc1OCC(O)CN1CCN(CC(=O)Nc2c(C)cccc2C)CC1.Cl.Cl (centres undefined) [Ranolazine dihydrochloride]	104	107	97.9 (inactive)	99.9 (inactive)
O=[N+]([O-])c1ccc([O-])c(OS(=O)(=O)[O-])c1.[K+].[K+] [dipotassium 5-nitro-2-oxidophenyl sulfate]	99.5	108	90.9 (inactive)	100 (inactive)
CC(C)NCC(O)COc1cccc2ccccc12.Cl (racemic)	101	91.5	98.8 (inactive)	94.2 (inactive)
COc1ccccc1Oc1c(NS(=O)(=O)c2ccc(C(C)(C)C)cc2)nc(-c2ncccn2)nc1OCCO [Bosentan]	99.5	98.2	98.9 (inactive)	107 (inactive)
CC1(C)CCCC(C)(C2CCC3(C)C2C(O)CC2C4(C)CCC(O)C(C)(C)C4CCC23C)O1 (centres undefined) [Panaxadiol]	105	103	91.8 (inactive)	93.6 (inactive)
Cl.O=C(O)C1CCCN(CCC=C(c2ccccc2)c2ccccc2)C1 (centres undefined)	97.9	92.7	98.1 (inactive)	98.1 (inactive)
CC=Cc1ccc(OC)cc1 [Anethole, trans-]	96.1	81.4	107 (inactive)	105 (inactive)
COc1cc2ncnc(N3CCN(C(=O)Nc4ccc(Oc5ccccc5)cc4)CC3)c2cc1OC [PDGF Receptor Tyrosine Kinase Inhibitor III]	72.2	62.2	102 (inactive)	215 (active)
Cc1nc(-c2ccccc2)c(-c2ccncc2)o1	99.2	116	94.1 (inactive)	103 (inactive)
CCOC(=O)C(CCc1ccccc1)NC(C)C(=O)N1Cc2ccccc2CC1C(=O)O (centres undefined) [Quinapril]	102	101	101 (inactive)	101 (inactive)
CCCCCCCCCCCC=CC(C)(C)C=CCCCC(=O)O [7,7-Dimethyl-(5Z,8Z)-eicosadienoic acid]	102	101	91.9 (inactive)	92.2 (inactive)
Cl.Nc1ccn(C2OC(CO)C(O)C2O)c(=O)n1 [Cytosine-1-beta-D-arabinofuranoside hydrochloride]	75.3	45.5	121 (active)	100 (inactive)
N=C(N)c1ccc(OCCCCCOc2ccc(C(=N)N)cc2)cc1 [Pentamidine]	101	104	92.3 (inactive)	113 (inactive)
Cc1ccc(C(=O)c2cc(O)c(O)c([N+](=O)[O-])c2)cc1 [Tolcapone]	101	92.1	93.3 (inactive)	112 (inactive)
NC(=O)c1ccc(N(C(N)=O)c2c(F)cccc2F)nc1-c1ccc(F)cc1F	105	104	94.8 (inactive)	90.2 (inactive)
CCOC(=O)CN1C(=O)c2ccc3c4c(ccc(c24)C1=O)C(=O)N(CC(=O)OCC)C3=O	104	105	89.7 (inactive)	100 (inactive)
CC(C)CCCC(C)C1CCC2C3CCC4=CC(N=O)CCC4(C)C3CCC12C [(20S)-cholest-4-en-3-one oxime]	99.4	110	90.2 (inactive)	101 (inactive)
Cc1scc2c1N(C(=O)CN1CCN(C)CC1)c1ccccc1NC2=O.Cl.Cl [Telenzepine.2HCl]	101	99.1	96.6 (inactive)	103 (inactive)
Oc1cc2c(cc1O)CN(C(=S)NCCc1ccc(Cl)cc1)CCC2 [Capsazepine]	106	112	91.8 (inactive)	86.2 (inactive)
C[N+](C)(C)CCO.[Cl-] [2-hydroxy-N,N,N-trimethylethanaminium chloride]	101	107	94.9 (inactive)	99.5 (inactive)
COc1ccc(Br)cc1S(=O)(=O)NC(=O)/C=C/c1ccccc1Cc1ccc2ccccc2c1	98.1	103	90.2 (inactive)	103 (inactive)
CC[C@H](C(=O)Nc1ccccc1N1CCCC1)c1ccccc1 [(2S)-2-Phenyl-N-[2-(1-pyrrolidinyl)phenyl]butanamide]	101	103	96.1 (inactive)	105 (inactive)

SMILES	cell number (HCC1569 [1])	cell number (TDF [2])	H1.0 immunofluorescence intensity (TDF [3])	H1.0 immunofluorescence intensity (HCC1569 [4])
CC=CC(=O)N(CC)c1ccccc1C [Crotamiton]	103	98.5	101 (inactive)	104 (inactive)
CCCCNc1ccc(C(=O)OCCN(C)C)cc1.Cl [Tetracaine hydrochloride]	100	101	102 (inactive)	95.8 (inactive)
COC1=CC(C)C2CC3OC(=O)CC4C(C)=C(OC)C(=O)C(C2(C)C1=O)C34C (centres undefined) [Quassin]	101	89.6	96.8 (inactive)	94.8 (inactive)
O=c1c(O)c(-c2ccc(O)cc2O)oc2cc(O)cc(O)c12 [Morine]	101	109	95 (inactive)	82.4 (inactive)
CC(C)C1CCC(C(=O)NC(Cc2ccccc2)C(=O)O)CC1 (centres undefined) [Nateglinide]	105	112	96.1 (inactive)	102 (inactive)
C=CCCCCCCCCCCC(=O)O [12-Tridecenoic acid]	99.7	91.7	106 (inactive)	98.7 (inactive)
O=c1c(-c2ccc(O)cc2)coc2cc(O)ccc12 [Daidzein]	101 ± 2.1	107 ± 14	92.4 (inactive)	94.6 (inactive)
C=CC(N)CCC(=O)O (racemic)	92.9	99	97.3 (inactive)	107 (inactive)
CC1(C)C=Cc2c(ccc3c2OC[C@@H](c2ccc(O)cc2O)C3)O1	99.4	93.1	101 (inactive)	109 (inactive)
CSc1ccc(C(=O)c2[nH]c(=O)[nH]c2C)cc1 [Enoximone]	107	109	96.3 (inactive)	105 (inactive)
O=C(Nc1cc(C(F)(F)F)cc(C(F)(F)F)c1)c1cc(Cl)ccc1O	57	52.7	115 (inactive)	122 (inactive)
NS(=O)(=O)c1ccc2c(c1)C1C=CCC1C(c1ccc(Br)cc1)N2 (centres undefined)	102	91.3	95.3 (inactive)	114 (inactive)
O=C(O)c1cc(=O)cc(C(=O)O)[nH]1 [Chelidamic acid]	98.8	109	90 (inactive)	96.3 (inactive)
CC(C(O)c1ccc(O)cc1)N1CCC(Cc2ccccc2)CC1 (centres undefined) [Ifenprodil tartrate]	104	102	94.5 (inactive)	98.5 (inactive)
COc1cc(-c2oc3cc(O)cc(O)c3c(=O)c2OC2OC(CO)C(O)C(O)C2O)ccc1O (centres undefined) [Isorhamnetine-3-glucoside]	102	98.2	97.6 (inactive)	85.8 (inactive)
CC(C)(C)OC(=O)CN(Cc1ccc(Cl)cc1)Cc1ccc([N+](=O)[O-])s1	100	105	102 (inactive)	99 (inactive)
NCCCCC(NC(CCc1ccccc1)C(=O)O)C(=O)N1CCCC1C(=O)O (centres undefined) [Lisinopril]	105	99.8	97.2 (inactive)	98.8 (inactive)
Cc1ccccc1N1C(=O)c2cc(S(N)(=O)=O)c(Cl)cc2NC1C (centres undefined) [Metolazone]	104	110	89.8 (inactive)	91.1 (inactive)
CCCCCCCCC=CCCCCCCCCCCCCC(=O)O [14(Z)-Tricosenoic acid]	100	106	100 (inactive)	101 (inactive)
CC(=O)c1ccc(NC2=C(Cl)C(=O)c3ccccc3C2=O)cc1 [2-(4-acetylanilino)-3-chloronaphthoquinone]	17.7	8.89	150 (active)	178 (active)
CCOC([O-])=Nc1c[n+](N2CCOCC2)no1 [Molsidomine]	106 ± 1.7	96.4 ± 7.5	101 (inactive)	94 (inactive)
COc1c(N2CCNC(C)C2)c(F)cc2c(=O)c(C(=O)O)cn(C3CC3)c12 (centres undefined) [Gatifloxacin]	101	107	94.2 (inactive)	107 (inactive)
Nc1ccccc1NC(=O)CCCCCCC(=O)Nc1ccccc1 [N~1~-(2-aminophenyl)-N~8~-phenyloctanediamide]	98.8	89.4	92.6 (inactive)	145 (active)
CCCCCC=CCC=CCC=CC=CC1CCCC(=O)O1 (racemic)	106	97	98.2 (inactive)	103 (inactive)
O=C(Nc1cc(C(=O)Nc2ccc(S(=O)(=O)[O-])cc2S(=O)(=O)[O-])cc(C(=O)Nc2ccc(S(=O)(=O)[O-])cc2S(=O)(=O)[O-])c1)Nc1cc(C(=O)Nc2ccc(S(=O)(=O)[O-])cc2S(=O)(=O)[O-])cc(C(=O)Nc2ccc(S(=O)(=O)[O-])cc2S(=O)(=O)[O-])c1.[Na+].[Na+].[Na+].[Na+].[Na+] [NF449 octasodium salt]	97.4	92.8	89.6 (inactive)	108 (inactive)

Reference: the supplement of paper PMC7156485
